This is part of a sample that, as a whole, favours compounds with a hit. Of some 79,000 tested, about 15% had one in any assay. Active and inactive are the calls of the source. Cut-off read from the data, not from the text of the source: active = growth inhibition above about 70%; inactive = the rest.
Key:
[1] = NCI Yeast Anticancer Drug Screen. Data for the rad52 strain (AID 147);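 note: 0% = growth of vehicle-treated control cultures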; conditions: S. cerevisiae rad52 mutant growth inhibition, active compounds read high
How it was run: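 The repair-mutant yeast strain was incubated with compounds, then growth was read and inhibition derived relative to vehicle.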

[2] = NCI Yeast Anticancer Drug Screen. Data for the wt1 strain (AID 149);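 note: 0% = growth of vehicle-treated wt1 cultures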; conditions: S. cerevisiae wt1 strain (SPY 50644) growth inhibition, active compounds read high
How it was run: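 Vehicle-normalised growth inhibition; strain wt1; compound exposure.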

[3] = NCI Yeast Anticancer Drug Screen. Data for the rad50EPP+ strain (AID 151);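 note: 0% = growth of vehicle-treated control cultures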; conditions: S. cerevisiae rad50 mutant strain, active compounds read high
How it was run: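 Vehicle-normalised growth inhibition; rad50EPP+ yeast strain, altered in DNA damage repair, compound-treated.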

[4] = NCI Yeast Anticancer Drug Screen. Data for the mgt1 strain (AID 153); conditions: S. cerevisiae mgt1 mutant growth inhibition, active compounds read high
How it was run: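 Vehicle-normalized growth inhibition is determined in mgt1 yeast, a strain selected for a defined alteration in DNA repair or cell cycle control.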

[5] = NCI Yeast Anticancer Drug Screen. Data for the rad50 strain (AID 155);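 note: 0% = growth of vehicle-only cultures of the same strain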; conditions: S. cerevisiae rad50 strain growth inhibition, active compounds read high
How it was run: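 A DNA repair-deficient yeast mutant serves as the test organism; compound-induced growth inhibition is calculated against vehicle-treated cells.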

[6] = NCI Yeast Anticancer Drug Screen. Data for the mec2-1 strain (AID 157); conditions: S. cerevisiae mec2-1 strain, active compounds read high
How it was run: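 Mutant yeast (mec2-1) grown with compound; growth inhibition relative to vehicle control reported.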

[7] = NCI Yeast Anticancer Drug Screen. Data for the rad14 strain (AID 159);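 note: 0% = growth of vehicle-treated control cultures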; conditions: S. cerevisiae rad14 strain growth inhibition, active compounds read high
How it was run: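 Vehicle-treated cultures served as the baseline for growth inhibition of a DNA repair-mutant yeast strain exposed to each compound.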

[8] = NCI Yeast Anticancer Drug Screen. Data for the sgs1 mgt1 strain (AID 161);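 note: 0% = growth of cultures given vehicle only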; conditions: S. cerevisiae sgs1 mgt1 strain, active compounds read high
How it was run: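 Compounds are added to genetically altered yeast, and growth is compared with cultures given vehicle alone to give percent inhibition.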

[9] = NCI Yeast Anticancer Drug Screen. Data for the CLN2oe strain (AID 163);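 note: 0% = growth of vehicle-only control cultures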; conditions: S. cerevisiae CLN2oe strain, active compounds read high
How it was run: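 Compounds are applied to yeast harbouring a defined cell-cycle control change; reduced growth compared with vehicle-treated controls gives the value.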

[10] = NCI Yeast Anticancer Drug Screen. Data for the cln2 rad14 strain (AID 165);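 note: 0% = growth equal to vehicle treated cultures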; conditions: S. cerevisiae cln2 rad14 strain, active compounds read high
How it was run: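 Readout is yeast growth inhibition versus vehicle-treated controls, using a strain with cln2 and rad14 alterations exposed to compound.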

[11] = NCI Yeast Anticancer Drug Screen. Data for the bub3 strain (AID 167); conditions: S. cerevisiae bub3 mutant strain, active compounds read high
How it was run: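 Inhibition values come from growth of compound-treated mutant yeast normalised to vehicle-treated controls.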

[12] = NCI Yeast Anticancer Drug Screen. Data for the wt2 strain (AID 169);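 note: 0% = growth of vehicle-treated yeast cultures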; conditions: S. cerevisiae wt2 strain growth inhibition, active compounds read high
How it was run: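 Against vehicle-treated controls, the growth of yeast exposed to each compound was compared, and the inhibition was recorded.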

[13] = NCI Yeast Anticancer Drug Screen. Data for the mlh1 strain (AID 171);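 note: 0% = growth of vehicle-treated control cultures of the same strain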; conditions: S. cerevisiae mlh1 strain growth inhibition, active compounds read high
How it was run: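 Measured: yeast growth. Reference: vehicle-treated controls. Organism: strain with a defined alteration affecting DNA damage repair or cell cycle control, treated with compound.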

[14] = NCI Yeast Anticancer Drug Screen. Data for the sgs1 strain (AID 173);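 note: 0% = growth of vehicle-only control cultures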; conditions: S. cerevisiae sgs1 mutant, active compounds read high
How it was run: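 Each compound was added to cultures of the altered yeast strain. Growth was recorded, and inhibition was derived by comparison with vehicle controls.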

[15] = NCI Yeast Anticancer Drug Screen. Data for the mlh1 rad18 strain (AID 175); conditions: S. cerevisiae mlh1 rad18 strain growth inhibition, active compounds read high
How it was run: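 Genetically defined yeast (DNA repair-deficient) exposed to compounds; growth inhibition determined relative to vehicle.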

[16] = NCI Yeast Anticancer Drug Screen. Data for the rad18 strain (AID 177); conditions: S. cerevisiae rad18 mutant growth inhibition, active compounds read high
How it was run: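 Vehicle-treated cultures served as the baseline for scoring compound-induced growth inhibition in DNA-repair-mutant yeast.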

[17] = at 5.0 µM (retest, dose inferred, filed as 0.5)
[18] = at 50.0 µM (retest, dose inferred, filed as 5.0)

Measured: growth inhibition

NC(N)=NS(=O)(=O)c1ccc(Nc2c3ccccc3nc3c(C(=O)NC(CO)(CO)CO)cccc23)cc1
active: [1]; at 100.0 µM 91% | [3]; at 100.0 µM 85% | [5]; [18] 94% | [5]; at 50.0 µM 70.8% | [5]; at 100.0 µM 89%
inactive: [1]; at 1.2 µM 1% | [1]; at 3.7 µM 9% | [1]; at 11.0 µM 25% | [1]; at 33.0 µM 66% | [2]; at 1.2 µM -1% | [2]; at 3.7 µM 0% | [2]; at 11.0 µM 0% | [2]; at 33.0 µM -1% | [2]; at 100.0 µM 2% | [3]; at 1.2 µM 1% | [3]; at 3.7 µM 5% | [3]; at 11.0 µM 15% | [3]; at 33.0 µM 44% | [4]; at 1.2 µM 2% | [4]; at 3.7 µM -1% | [4]; at 11.0 µM -2% | [4]; at 33.0 µM 1% | [4]; at 100.0 µM 4% | [5]; at 1.2 µM 3% | [5]; at 3.7 µM 9% | [5]; [17] 6% | [5]; at 11.0 µM 27% | [5]; at 33.0 µM 64% | [6]; at 1.2 µM -1% | [6]; at 3.7 µM -1% | [6]; [17] 1% | [6]; at 11.0 µM 1% | [6]; at 33.0 µM 3% | [6]; [18] -13% | [6]; at 50.0 µM 8.65% | [6]; at 100.0 µM 13% | [7]; at 1.2 µM -1% | [7]; at 3.7 µM 3% | [7]; at 11.0 µM 3% | [7]; at 33.0 µM 3% | [7]; at 100.0 µM 10% | [8]; [17] 8% | [8]; [18] -3% | [8]; at 50.0 µM -20.5% | [9]; at 1.2 µM 2% | [9]; at 3.7 µM 2% | [9]; at 11.0 µM 4% | [9]; at 33.0 µM 1% | [9]; at 100.0 µM 1% | [10]; [17] 35% | [10]; [18] 3% | [10]; at 50.0 µM -9.45% | [11]; at 1.2 µM -1% | [11]; at 3.7 µM 2% | [11]; [17] -11% | [11]; at 11.0 µM 2% | [11]; at 33.0 µM 0% | [11]; [18] 15% | [11]; at 50.0 µM -5.3% | [11]; at 100.0 µM -2% | [12]; at 1.2 µM -1% | [12]; at 3.7 µM -2% | [12]; at 11.0 µM -1% | [12]; at 33.0 µM -1% | [12]; at 100.0 µM 4% | [13]; at 1.2 µM -1% | [13]; at 3.7 µM 0% | [13]; at 11.0 µM 0% | [13]; at 33.0 µM 0% | [13]; at 100.0 µM 5% | [14]; at 1.2 µM -1% | [14]; at 3.7 µM 1% | [14]; at 11.0 µM 2% | [14]; at 33.0 µM 2% | [14]; at 100.0 µM 8% | [15]; [17] 12% | [15]; [18] 12% | [15]; at 50.0 µM 15.7% | [16]; at 1.2 µM -3% | [16]; at 3.7 µM 0% | [16]; at 11.0 µM -1% | [16]; at 33.0 µM 2% | [16]; at 100.0 µM 9%

COc1ccccc1/C=C\C(=O)C1COCN1 (stereo unspecified)
inactive: [1]; at 1.2 µM 4% | [1]; at 3.7 µM 14% | [1]; at 11.0 µM 25% | [2]; at 1.2 µM -4% | [2]; at 3.7 µM -4% | [2]; at 11.0 µM -7% | [2]; at 33.0 µM 19% | [3]; at 1.2 µM 11% | [3]; at 3.7 µM 20% | [3]; at 11.0 µM 42% | [4]; at 1.2 µM -1% | [4]; at 3.7 µM -2% | [4]; at 11.0 µM -2% | [4]; at 33.0 µM 53% | [5]; at 1.2 µM 9% | [5]; at 3.7 µM 6% | [5]; [17] -141% | [5]; at 11.0 µM 12% | [6]; at 1.2 µM 4% | [6]; at 3.7 µM 5% | [6]; [17] -49% | [6]; at 11.0 µM 12% | [6]; at 33.0 µM 38% | [6]; [18] 28% | [7]; at 1.2 µM 0% | [7]; at 3.7 µM -1% | [7]; at 11.0 µM 9% | [7]; at 33.0 µM 38% | [8]; [17] -63% | [9]; at 1.2 µM 2% | [9]; at 3.7 µM 1% | [9]; at 11.0 µM 1% | [9]; at 33.0 µM 13% | [10]; [17] -57% | [10]; [18] -60% | [10]; at 50.0 µM 7.45% | [11]; at 1.2 µM 0% | [11]; at 3.7 µM 9% | [11]; [17] -53% | [11]; at 11.0 µM 18% | [11]; at 33.0 µM 69% | [11]; [18] 69% | [12]; at 1.2 µM 2% | [12]; at 3.7 µM 1% | [12]; at 11.0 µM 0% | [12]; at 33.0 µM 37% | [13]; at 1.2 µM 9% | [13]; at 3.7 µM 2% | [13]; at 11.0 µM 12% | [14]; at 1.2 µM 1% | [14]; at 3.7 µM 2% | [14]; at 11.0 µM 18% | [15]; [17] -122% | [16]; at 1.2 µM 0% | [16]; at 3.7 µM 5% | [16]; at 11.0 µM 15% | [16]; at 33.0 µM 67%
active: [1]; at 33.0 µM 71% | [1]; at 100.0 µM 99% | [2]; at 100.0 µM 99% | [3]; at 33.0 µM 73% | [3]; at 100.0 µM 92% | [4]; at 100.0 µM 99% | [5]; at 33.0 µM 95% | [5]; [18] 82% | [5]; at 50.0 µM 97.2% | [5]; at 100.0 µM 98% | [6]; at 50.0 µM 98.7% | [6]; at 100.0 µM 99% | [7]; at 100.0 µM 99% | [8]; [18] 75% | [8]; at 50.0 µM 84.7% | [9]; at 100.0 µM 98% | [11]; at 50.0 µM 97.3% | [11]; at 100.0 µM 99% | [12]; at 100.0 µM 99% | [13]; at 33.0 µM 83% | [13]; at 100.0 µM 99% | [14]; at 33.0 µM 92% | [14]; at 100.0 µM 99% | [15]; [18] 82% | [15]; at 50.0 µM 99.1% | [16]; at 100.0 µM 98%
